Compound activity as filed in PubChem BioAssay.
A selection: hits, their analogues and other compounds. The true share with any hit is near 2%.
Granule exo inh = lytic granule exocytosis inhibition; TALL-104 LAMP-1 surface exposure, flow cytometry; cells stimulated with thapsigargin and PMA; inhibition, % at 10 µM; 0.66% of 360,000 active;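 active means inhibition above about 55%, limit read from the data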
VLA-4 inh = inhibition in a human VLA-4 binding assay | P13612 | VLA-4 expressing cells, ligand binding flow cytometry | inhibition, % (about 7 µM as worked out from the volumes in the protocol) | 0.2% of 330,000 active | AID 2557; in the data active means inhibition above about 50%
NR1D1 modulator = Rev-erb alpha (human) modulation | P20393 | Rev-erbα–FITC-DNA binding, fluorescence polarization, 90 min | activity, % at 10 µM | 0.79% of 370,000 active;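 active means activity above about 14%, limit read from the data; passing the limit was not always enough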;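 further: 0% = DMSO wells with 35 nM protein and 100% = DMSO wells with 750 nM protein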
PG9 Ab binder = small molecules binding HIV-1 gp120 antibody PG9 | TR-FRET gp120-PG9 antibody binding | inhibition, % at 6.7 µM | 0.43% of 360,000 active; in the data active means inhibition above about 8.5%
ABCB6 inh MLPCN = blocks the human ABCB6 transporter; AID 602162; Q9NP58; fluorescence ratio to DMSO, % at 10 µM; K562-ABCB6 porphyrin accumulation, flow cytometry, 1 h; active compounds read low; 0.19% of 360,000 active;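 active means fluorescence ratio to DMSO below 75%, the collection mean minus 3 SD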;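 further: signal is porphyrin accumulated inside mitochondria; 100% equals median channel fluorescence of DMSO control wells; lower ratio means ABCB6 inhibition with less porphyrin fluorescence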
Target sequence (Q9NP58 whole entry, looked up): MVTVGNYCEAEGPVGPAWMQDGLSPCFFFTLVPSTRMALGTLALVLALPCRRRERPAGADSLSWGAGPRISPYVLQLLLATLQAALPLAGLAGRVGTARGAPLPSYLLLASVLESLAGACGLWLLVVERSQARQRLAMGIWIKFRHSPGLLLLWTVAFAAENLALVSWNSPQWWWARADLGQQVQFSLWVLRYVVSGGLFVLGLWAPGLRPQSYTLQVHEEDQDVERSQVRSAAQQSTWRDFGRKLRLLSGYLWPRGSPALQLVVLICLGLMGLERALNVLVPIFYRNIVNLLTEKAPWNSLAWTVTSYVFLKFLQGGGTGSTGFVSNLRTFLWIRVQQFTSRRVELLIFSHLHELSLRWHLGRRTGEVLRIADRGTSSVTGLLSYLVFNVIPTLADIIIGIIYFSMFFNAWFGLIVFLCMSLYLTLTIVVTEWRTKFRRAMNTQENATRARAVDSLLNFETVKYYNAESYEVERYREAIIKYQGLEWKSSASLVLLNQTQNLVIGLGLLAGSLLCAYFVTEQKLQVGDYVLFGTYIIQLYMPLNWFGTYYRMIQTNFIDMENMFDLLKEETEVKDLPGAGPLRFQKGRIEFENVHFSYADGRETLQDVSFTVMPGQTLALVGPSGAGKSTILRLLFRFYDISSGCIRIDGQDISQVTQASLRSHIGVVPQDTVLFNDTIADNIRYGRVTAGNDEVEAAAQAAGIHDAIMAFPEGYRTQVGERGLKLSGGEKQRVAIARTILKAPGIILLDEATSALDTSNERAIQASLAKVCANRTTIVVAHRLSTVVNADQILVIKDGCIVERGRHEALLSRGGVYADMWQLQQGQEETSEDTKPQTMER
NR1D1 mod conf = confirmation of modulators of human Rev-erb alpha DNA binding; 61% of 3,000 active; activation, % at 25 µM; Rev-erb alpha FITC-DNA binding, fluorescence polarization, 90 min; shares compounds with NR1D1 modulator;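 active means activation at or above a set limit, or at least 3 SD above the negative control mean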;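 further: 0% = 35 nM protein with DMSO and 100% = 750 nM protein high control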
RORg counter = counter-screen for Rev-erb alpha modulators: RORgamma DNA binding; shares compounds with NR1D1 modulator; purified RORgamma protein-FITC-DNA binding, fluorescence polarization; IC50, µM; 8% of 910 active;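 active means Compounds whose fitted half-maximal concentration for disrupting protein-DNA binding is below 10 micromolar; the record names Rev-erb in its text, so the target is in doubt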
* marks the source's active call; other numbers are inactive results; / = no result shown; ! = not active in a repeat.

SMILES	Granule exo inh	VLA-4 inh	NR1D1 modulator	PG9 Ab binder	ABCB6 inh MLPCN	NR1D1 mod conf	others
Clc1ccc([C@H]2OC[C@@]3(CNCc4ccccn4)CS[C@H](c4ccc(Cl)cc4)N23)cc1	/	/	9.7	/	/	/
CSc1c(N(C)C)c(=O)c1=S	/	/	-10.2	-0.6	/	/
O=C(COc1ccc(Cl)cc1Cl)Nc1cccc(-c2ccc(N3CCOCC3)nn2)c1	6.9	/	22.1*	1.8	93.0	14.3*
Cc1ccc(S(=O)(=O)NCC(=O)N2CCN(c3ccccn3)CC2)cc1C	/	/	-4.5	/	/	/
CCN(CC(=O)NCCCn1ccnc1)S(=O)(=O)c1ccc(C)cc1	-13.0	-3.9	-3.5	2.0	103.0	/
CCCSc1nc(SCC(=O)NCc2ccccc2)c2c3c(sc2n1)COC(C)(CC)C3 (configuration not stated)	1.8	10.6	76.9*	1.8	92.0	78.4*	RORg counter=>40
O=C(Nc1ccccc1)N(CCCN1CCOCC1)Cc1ccccc1F	-8.2	-20.3	-2.8	4.0	78.0	/
N#Cc1cc2ccccc2nc1SCC(=O)Nc1ccc(S(=O)(=O)N2CCCC2)cc1	9.9	9.1	29.6*	0.1	99.0	24.0*
CCOc1ccc(C(C)=O)cc1COC(=O)c1cc([N+](=O)[O-])ccc1N1CCOCC1	-6.2	-8.3	13.7*	0.4	86.0	-3.3
CC(C)CCNC(=O)[C@@H](Cc1ccccc1)NC(=O)[C@H]1O[C@@H](n2ccc(=O)[nH]c2=O)[C@H](O)[C@@H]1O	/	/	-0.6	-0.7	/	/
COC(=O)C1CN(Cc2cn(CCC3OCCO3)nn2)CCS(=O)(=O)N1Cc1ccccc1 (configuration not stated)	/	/	-2.3	/	/	/
COc1ccc(NC(=O)C2CCCN(S(=O)(=O)c3ccc4[nH]c(=O)ccc4c3)C2)cc1OC (configuration not stated)	0.7	10.8	22.9*	6.5	98.0	-0.3
COc1ccc(C2C(C#N)=C(C)NC3=C2C(=O)c2ccccc23)cc1 (configuration not stated)	-1.5	46.8	81.2*	-0.7	97.0	53.6*	RORg counter=>40
C=CCN(C(=O)Cc1cccs1)c1nc(-c2ccc(S(C)(=O)=O)cc2)cs1	6.1	-1.2	3.0	0.7	89.0	/
Cc1ccccc1NC(=O)Cc1nc(COC(=O)c2cc(Cl)ccc2O)cs1	3.3	-14.6	18.8*	3.2	99.0	7.5
COC(=O)c1ccc(NC(=O)c2ccc3c(c2)C(=O)N(C)C3=O)cc1	-17.1	-2.3	52.2*	-1.1	101.0	33.5*	RORg counter=>40
COc1cccc(-c2nnc(SCC(=O)Nc3cccc4ccccc34)n2Cc2ccco2)c1	/	/	1.5	/	/	/
O=S(Cc1ccc(Cl)cc1)CC(O)COc1ccc(Cl)cc1 (configuration not stated)	-1.2	-4.4	-0.4	-1.4	94.0	/
Cc1ccc(-c2nn3c(C)nnc3s2)cc1NCc1c(F)cccc1Cl	7.5	-4.8	23.3*	-0.8	94.0	1.6
O=C(CSc1nnc(-c2ccccn2)n1-c1ccc(Cl)cc1)Nc1ccc2c(c1)OCCO2	/	/	-5.7	/	/	/
O=C(C1CCCCC1)N1CCC(c2nc3c(nnn3Cc3ccccc3Cl)c(=O)[nH]2)CC1	-3.1	/	2.2	-0.2	100.0	/
O=C(CSc1nnc(COc2ccccc2)n1Cc1ccco1)Nc1ccc2c(c1)OCO2	/	/	-5.7	/	/	/
CCC[C@H]1[C@@H](N(C)Cc2cccs2)CC[C@@]23CCCN2C(=O)CCC[C@@H]13	/	/	42.9*	/	/	51.9*	RORg counter=>40
O=C(Nc1ccc(Cl)cc1)Nc1ccccc1C(=O)N1CCCC1	/	/	8.9	/	/	/
COc1cc(C(=O)OCc2cc3ccccc3[nH]c2=O)cc(OC)c1OC	-1.0	11.8	44.8*	-0.7	96.0	29.6*
SMILES	Granule exo inh	VLA-4 inh	NR1D1 modulator	PG9 Ab binder	ABCB6 inh MLPCN	NR1D1 mod conf	others
CN(C)c1cccc2c(S(=O)(=O)NCC3CCN(C(=O)C(=O)c4cc5ccccc5o4)CC3)cccc12	/	/	-0.7	-0.4	/	/
O=C(Nc1ccc(F)cc1)c1sc2cc(C(F)(F)F)cnc2c1-c1cccs1	-2.4	-17.0	49.3*	-13.1	97.0	21.1*
COc1cccc(C(=O)NCCN2C(=O)C3C4C=CC(C4)C3C2=O)c1 (configuration not stated)	/	/	6.1	/	/	/
CC/C(=C(/CC)c1ccc(O)cc1)c1ccc(O)cc1	4.8	6.9	30.7*!	-0.8	98.0	33.6*
COc1ccc(C(=O)n2cnc(N)n2)cc1	-1.6	14.3	-2.6	0.4	102.0	/
O=C1CN(c2nc(-c3ccccc3)c3cc(Cl)ccc3n2)c2ccccc2N1	-2.4	14.0	31.9*	-1.8	100.0	-1.1
CC(/C=C/c1ccccc1F)=N\NC(=O)c1cccc(F)c1	-1.0	13.8	16.8*	-0.5	101.0	0.6
CCOC(=O)c1ccc2nc(Nc3nc4ccc(F)cc4s3)sc2c1	1.1	4.4	34.8*	-0.2	86.0	31.4*	RORg counter=>40
O=C(Nc1ccccc1)c1cc2c(=O)c3ccccc3oc2nc1C(F)(F)F	-1.3	-16.3	46.3*	5.5	98.0	34.0*	RORg counter=>40
COc1ccc2nc(SCC(=O)Nc3ccc(S(=O)(=O)N4CCCC4)cc3)c(C#N)cc2c1	-1.6	-10.8	109.1*	-1.7	98.0	74.0*	RORg counter=>40
CN(CC(=O)Nc1ccc(Cl)c(C(F)(F)F)c1)C(=O)c1cn2ccccc2n1	-1.5	-5.2	20.5*	-1.6	91.0	1.8
Cn1nc(CC(=O)NC2CCCCCCCCCCC2)c2ccccc2c1=O	0.6	-6.5	-5.1	0.1	134.0	/
CCOC(=O)c1sc2nc(C)nc(Nc3ccc(OC)cc3)c2c1C	-0.4	12.5	31.4*	1.6	98.0	13.1
Fc1ccc(-c2nc3ccccc3c3nc4ccccc4n23)cc1	-2.6	14.3	26.2*	0.7	97.0	19.4*
Cc1noc(C)c1S(=O)(=O)N(CC(=O)Nc1ccc2c(c1)OCO2)c1ccc(C(C)C)cc1	-1.5	-21.1	-4.7	0.6	102.0	/
C[C@H]1[C@@H](NCc2cccs2)CC[C@@]23CCCN2C(=O)CCC[C@@H]13	/	/	-1.5	/	/	/
CC(=O)c1cc(NC(=O)c2ccc(C)cc2)c(=O)oc1/C=C/N(C)C	-6.1	-92.1	30.7*	-17.9	98.0	3.5
CCCCNc1cccc2c1S(=O)(=O)N[C@H](CC(C)C)CO2	/	/	-7.0	0.9	/	/
CC(C)(C)C(=O)CSc1nc2ncc(Br)cc2[nH]1	-3.4	-2.8	-1.1	-0.3	102.0	/
CCN(CC)C(=O)CC[C@@H]1CC[C@]2(CCCN(C(=O)C(C)(C)C)C2)O1	/	/	1.0	/	/	/
CCn1c(CNC(=O)c2ccccc2F)cc2ccccc21	-2.9	1.3	-3.1	-0.7	97.0	/
CCS(=O)(=O)Nc1ccc2c(c1)C(=O)N(C)[C@@H]1CC[C@H](CC(=O)N3CCCCC3)O[C@H]1CO2	/	/	3.6	/	/	/
Cc1nc(SCC(=O)Nc2sccc2C(N)=O)c2c(C)c(C)sc2n1	1.9	/	-5.0	-0.9	100.0	/
CC(=O)c1cccc(NC(=O)CCn2c(=S)oc3ccccc32)c1	-0.5	18.1	29.3*	-1.0	101.0	12.1
